From PubChem BioAssay (NCATS)
Inconclusive results are not listed. Calls of active or inactive are those of the source. The call rests on the fitted dose curve; in most records, active means well fitted inhibition curve with a large enough effect; inconclusive means small, poorly fitted or top-dose-only effect; inactive means flat fitted curve, though single readings scatter. Where a SMILES comes first, the peptide text is derived from it. [ ]: non-standard residue; d: D form. 2Abz = Nc1ccccc1C(=O)O

biological target: Calcium and integrin-binding protein 1 (Homo sapiens) (UniProt Q99828); assay: Primary qHTS for Identification of Calcium Integrin Binding Protein 1 (CIB1) Competitor (AID 1508620); conditions: CIB1-GST / FITC-alphaIIb peptide fluorescence polarization; series mostly up to 57.7 µM; activity change, negative = inhibition: at the top concentration;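 further: GST tagged CIB1 binding a fluorescein labelled alphaIIb integrin peptide tracer; top concentration of the series differs between compounds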
Source text: Assay Provider: Ulhas P. Naik, PhD Sidney Kimmel Medical College Thomas Jefferson University, Philadelphia, PA Primary function of platelets is to maintain hemostasis. At the site of vascular injury, platelets adhere to adhesive proteins such as collagen and von Willebrand factor. Adherent platelets are activated and generate soluble platelet agonists such as thrombin, ADP and thromboxane A2. Following exposure of circulating platelets to these agonists, results in platelet shape change, granule secretion and activation of platelet integrin alphaIIb-beta3. Ligand binding to activated integrin alphaIIb-beta3 triggers outside-in signaling, leading to platelet aggregation, stabilization of platelet plug, and clot retraction. Upon atherosclerotic plaque rupture also causes platelet plug formation, which underlies a number of cardiovascular diseases such as myocardial infraction and stroke. A number of anti-platelet drugs such as aspirin, clopidogrel, prasugrel, vorapaxar, and eptifibatide are currently available to prevent the thrombotic complications. However, these anti-platelet agents have several limitations including inherent variability in individual responses, developing resistance, and serious bleeding side effects. For these reasons they are not suitable for long-term protection. Based on the experiences with current anti-platelet drugs, it appears that the most useful therapeutic approach is to intersect the secondary responses such as integrin outside-in signaling or recruitment of platelets by TxA2 and secreted ADP. Compounds, which can largely preserve the primary hemostatic function of platelets but inhibit secondary response will be most desired therapeutic agents for treatment of cardiovascular disease. CIB1 is a calcium integrin binding protein, which specifically interact with the alphaIIb subunit of integrin alphaIIb-beta3. Binding of CIB1 to alphaIIb regulates the outside-in signaling in platelets, which is needed for thrombus stabilization and thrombus growth. […] Therefore, we propose that discovery of a small molecule that can prevent the association of CIB1 and alphaIIb-beta3 will be a potential anti-platelet agent that can block the thrombus formation without undue effect on hemostasis. Reference: [1] Naik MU, Nigam A, Manrai P, et al. CIB1 deficiency results in impaired thrombosis: the potential role of CIB1 in outside-in signaling through integrin alpha IIb beta 3. J Thromb Haemost.
PROTOCOL TABLES SEQUENCE No. (1, 2, 3, etc.); […] (e.g., Cells, Incubation, Reagent, etc.); VALUE and DESCRIPTION. 1; Reagent; 3 uL; Protein or buffer (4/3x) 2; Compound; 46 nL; Control inhibitor / compound library 3; Time; 15 min; Room temperature incubation 4; Reagent; 1 uL; Fluorescent labeled peptide (4x) 5; Time; 1000 rpm; Centrifuge 6; Time; 15 min; Room temperature incubation 7; Detection; Ex 480/ Em 540; ViewLux Fluorescence Read NOTES (numbers refer to sequence above) 1; Protein Mixture: C1B1-GST (final concentrations of 1 uM). […] 3; Room temperature incubation. 4; Fluorescent Labeled Peptide: FITC-aIIb (final concentration of 100 nM). Sequence of alphaIIb peptide: Acetyl-[…]-FITC (purity is 95.83%). 5; Centrifuge 1000 rpm (164 g) for 15 seconds. 6; Room temperature incubation. 7; ViewLux Fluorescent Polization Read: excitation = 480(20) / emission = 540(25) S and P; FITC Dichroic mirror.
On the % scale 0 is the no-effect control and ±100 the full control effect.

Sequence of Calcium and integrin-binding protein 1 (Homo sapiens) (Q99828 whole entry, looked up): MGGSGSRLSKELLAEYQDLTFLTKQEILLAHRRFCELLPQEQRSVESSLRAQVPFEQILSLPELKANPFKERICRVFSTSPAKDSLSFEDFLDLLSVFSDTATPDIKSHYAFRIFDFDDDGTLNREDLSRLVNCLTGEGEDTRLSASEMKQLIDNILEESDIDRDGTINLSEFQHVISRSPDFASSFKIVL

| Structure (SMILES) | Potency | activity change, negative = inhibition |
| --- | --- | --- |
| Nc1ccn([C@@H]2C(F)=C(CO)[C@@H](O)[C@H]2O)c(=O)n1 | inactive | – |
| COc1cc(C)c(C(=O)O[C@H]2[C@@H](O)[C@H](n3ccc(=O)[nH]c3=O)O[C@@H]2CO)c(OC)c1 | – | -5.75% (inactive) |
| CC[C@H](/C=C/[C@@H](C)[C@H]1CC[C@H]2[C@@H]3CC=C4C[C@@H](O)CC[C@]4(C)[C@H]3CC[C@]12C)C(C)C | – | 1.65% [at 12.4 µM] (inactive) |
| CC(O)(CC(=O)O)CC(=O)O[C@@H]1[C@@H](O)[C@H](OCCc2ccccc2)O[C@H](CO)[C@H]1O (stereo not given in full) | – | 4.23% (inactive) |
| CC1(C)CCC2(C(=O)OC3OC(COC4OC(CO)C(O)C(O)C4O)C(O)C(O)C3O)CCC3(C)C(=CCC4C5(C)CCC(O)C(C)(C(=O)O)C5CCC43C)C2C1O (stereo not given) | – | 0.991% [at 30.2 µM] (inactive) |
| C[C@@H]1C/C=C/C=C\C=C\C=C\[C@H](O[C@@H]2O[C@H](C)[C@@H](O)[C@H](N)[C@@H]2O)C[C@@H]2O[C@](O)(C[C@@H](O)C[C@H]3O[C@@H]3/C=C/C(=O)O1)C[C@H](O)[C@H]2C(=O)O | – | 1.59% [at 30.2 µM] (inactive) |
| N#CC1C(=O)Nc2scc(-c3ccc(-c4ccccc4O)cc3)c2C1=O (stereo not given) | – | -4.82% [at 114 µM] (inactive) |
| O=C(O)CCc1cccc(O[C@@H]2O[C@H](CO)[C@@H](O)[C@H](O)[C@H]2O)c1O | – | -4.98% (inactive) |
| CC(C#N)C(C)O[C@@H]1O[C@H](CO)[C@@H](O)[C@H](O)[C@H]1O (stereo not given in full) | – | -0.323% [at 114 µM] (inactive) |
| c1ccc(Cc2ncc3c(n2)CCNCC3)cc1 | – | -2.51% [at 114 µM] (inactive) |
| CC(C)N(C[C@H]1O[C@@H](n2cnc3c(N)ncnc32)[C@H](O)[C@@H]1O)C1CC(CCc2nc3ccc(C(C)(C)C)cc3[nH]2)C1 (stereo not given in full) | inactive | – |
| C=C1CCC2C(OC(=O)C2(O)COC(C)=O)C2C(=C)C(O)CC12 (stereo not given) | – | -14.8% (inactive) |
| CC(=O)OCC(=O)O[C@@H]1[C@H]2[C@@H](OC(=O)c3ccccc3)[C@@H](C)C[C@]2(O)[C@H](OC(C)=O)C2(C)[C@H]3CC(C)(C)C(=O)[C@@H]3CC1(OC(C)=O)[C@@H]2OC(C)=O (stereo not given in full) | – | -3.47% [at 30.2 µM] (inactive) |
| C[C@]1(O)CC[C@@H]2C(C(=O)O)=CO[C@@H](O[C@@H]3O[C@H](COC(=O)c4ccc(O)cc4)[C@@H](O)[C@H](O)[C@H]3O)[C@@H]21 | – | 1.12% (inactive) |
| C=CC(C)(O)CC/C=C(/C)C(=O)OC1C(OC2OCC(OC3OC(CO)C(O)C(O)C3O)C(OC3OCC(O)C(OC4OC(C)C(O)C(O)C4O)C3O)C2O)COC(OC(=O)C23CCC(C)(C)CC2C2=CCC4C5(C)CCC(OC6OC(CO)C(OC7OC(CO)C(O)C(OC8OCC(O)C(O)C8O)C7O)C(O)C6O)C(C)(C)C5CCC4(C)C2(C)CC3O)C1O (stereo not given) | – | -3% [at 12.4 µM] (inactive) |
| CCOc1nc2cccc(C(=O)O)c2n1Cc1ccc(-c2ccccc2-c2noc(=O)[nH]2)cc1 | – | -14.5% [at 114 µM] (inactive) |
| CC(C)c1ccc(CC(=O)N2CCC[C@@H](c3cccc(OC(C)(C)C(=O)O)c3)C2)cc1 | – | 5.19% [at 114 µM] (inactive) |
| c1ccc(C(OC2CCN(CCCc3nn[nH]n3)CC2)c2ccccc2)cc1 | – | -6.05% [at 114 µM] (inactive) |
| CC1CCC2C(C)(C)C(O)CCC2(C)C12Cc1c(O)cc3c(c1O2)CN=C3N (stereo not given) | – | 4.39% (inactive) |
| C=CC1(C)C=C2C(O)CC3C(C)(C(=O)O)CCCC3(C)C2CC1 (stereo not given) | – | 2.94% (inactive) |

| Structure (SMILES) | Potency | activity change, negative = inhibition |
| --- | --- | --- |
| CC(C)CC(=O)O[C@@H]1OC=C(CO[C@@H]2O[C@H](CO[C@@H]3O[C@H](CO)[C@@H](O)[C@H](O)[C@H]3O)[C@@H](O)[C@H](O)[C@H]2O)[C@H]2C[C@H](O)[C@@H](CO)[C@@H]12 | – | -3.51% [at 30.2 µM] (inactive) |
| Cc1[nH]cnc1C1CCN(c2nc3cccc4c3n2CCC4=O)CC1 | – | 0.388% [at 114 µM] (inactive) |
| C=C1CC23CCC4[C@@](C)(CCC[C@@]4(C)C(=O)O)C2CCC1C3 (stereo not given in full) | – | -7.69% [at 114 µM] (inactive) |
| COc1cc([C@@H]2Oc3c(OC)cc(CCCO)cc3[C@@H]2CO[C@@H]2O[C@H](CO)[C@@H](O)[C@H](O)[C@H]2O)ccc1O | – | -1.63% (inactive) |
| CCS(=O)(=O)N1CCC([C@@H](C)n2c(C)c(C(=O)NCc3c(OC)cc(C)[nH]c3=O)c3ccccc32)CC1 | – | -6.33% [at 114 µM] (inactive) |
| C[C@@H]1O[C@@H](O[C@H]2[C@H](OC(=O)[C@]34CCC(C)(C)C[C@H]3C3=CCC5[C@@]6(C)C[C@H](O)[C@H](O[C@@H]7O[C@H](CO[C@@H]8OC[C@H](O)[C@H](O)[C@H]8O)[C@@H](O)[C@H](O)[C@H]7O)C(C)(C)C6CC[C@@]5(C)[C@]3(C)C[C@H]4O)OC[C@@H](O)[C@@H]2O)[C@H](O)[C@H](O[C@@H]2OC[C@](O)(CO)[C@H]2O)[C@H]1O[C@@H]1OC[C@H](O)[C@H](O[C@@H]2OC[C@@H](O)[C@H](O)[C@H]2O)[C@H]1O (stereo not given in full) | – | 1.69% [at 12.4 µM] (inactive) |
| COC(=O)C1=CO[C@@H](O[C@@H]2O[C@H](CO)[C@@H](O)[C@H](O)[C@H]2O)[C@@H]2[C@@](C)(O)[C@@H](O)C[C@]12O | – | 4.61% (inactive) |
| CC1(C)CC[C@]2(C(=O)O)CC[C@]3(C)C(=CCC4[C@@]5(C)C[C@@H](O)[C@H](O)C(C)(C)C5CC[C@]43C)[C@@H]2[C@@H]1O (stereo not given in full) | – | -0.811% (inactive) |
| C=C1CC/C=C(/CO)C(=O)C[C@@H]2[C@@H]1CC2(C)C | – | 1.08% [at 114 µM] (inactive) |
| O=C(/C=C/c1ccc(O)cc1)OCC1=C[C@@H](O)[C@@H]2C=CO[C@@H](O[C@@H]3O[C@H](CO)[C@@H](O)[C@H](O)[C@H]3O)[C@H]12 | – | 4.5% (inactive) |
| C[C@@H]1O[C@@H](O[C@H]2[C@H](O[C@H]3CC[C@@]4(C)C(CC[C@]5(C)C4CC=C4C6CC(C)(C)CC[C@]6(C(=O)O[C@@H]6O[C@H](CO[C@@H]7O[C@H](CO)[C@@H](O[C@@H]8O[C@@H](C)[C@H](O)[C@@H](O)[C@H]8O)[C@H](O)[C@H]7O)[C@@H](O)[C@H](O)[C@H]6O)CC[C@]45C)[C@]3(C)CO)OC[C@H](O)[C@@H]2O)[C@H](O)[C@H](O)[C@H]1O (stereo not given in full) | – | 2.74% [at 12.4 µM] (inactive) |
| O=C(O)c1n[nH]c2c1C[C@H]1C[C@@H]21 | – | 0.497% [at 114 µM] (inactive) |
| CC12CCC3c4ccc(O)cc4CCC3C1CCC2OC1OC(C(=O)O)C(O)C(O)C1O (stereo not given) | – | -0.0165% [at 114 µM] (inactive) |
| C=C[C@](C)(CC/C=C(\C)C(=O)O)O[C@@H]1OC[C@H](O)[C@H](O)[C@H]1O | – | -11.9% (inactive) |
| Cc1ccc(C(=O)Nc2ccc(Oc3cc4cnn(C)c4cc3-c3cn[nH]c3)c(F)c2)c(=O)n1-c1ccc(F)cc1 | inactive | – |
| C=C[C@@]1(C)CC(=O)C2[C@](C)(O1)[C@@H](OC(C)=O)[C@@H](O)[C@H]1C(C)(C)CCC[C@]21C (stereo not given in full) | – | 1.14% [at 30.2 µM] (inactive) |
| COc1cc(C2Oc3c(OC)cc(CCCO[C@@H]4O[C@H](CO)[C@@H](O)[C@H](O)[C@H]4O)cc3C2CO)ccc1O (stereo not given in full) | – | -7.26% (inactive) |
| NS(=O)(=O)NCCNc1nonc1C(=Nc1ccc(F)c(Br)c1)NO | inactive | – |
| CC1(C)C(=O)N2c3ccccc3[C@]3(CC(n4cnc5ccccc5c4=O)C(=O)O3)[C@H]2N1O (stereo not given in full) | – | -3.03% (inactive) |
| CCC(C)C1NC(=O)C2CCCN2C(=O)C(C(C)C)NC(=O)c2ccccc2NC(=O)C(Cc2ccc(O)cc2)NC(=O)C(C)NC(=O)C(C(C)O)NC1=O (stereo not given) (cyclo([2Abz]VPITAY); configuration not given here) | – | 4.46% [at 30.2 µM] (inactive) |
